Assay results as given in PubChem BioAssay (NCATS).
Inconclusive results are not listed. Where a call stands in place of a potency, no number is given. Calls of active or inactive are those of the source. Calls come from the whole dose curve; as a rule, active = well fitted activation curve with a large enough effect; inconclusive = small, poorly fitted or top-dose-only effect; inactive = flat fitted curve, though single readings scatter.

experiment: Primary redox qHTS assay for identification of artifact compounds. (AID 1845223); conditions: Amplex Red/HRP redox cycling with DTT, fluorescence; series mostly up to 53.8 µM
Outline: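 Amplex Red (25 uM) and HRP (250 mU/mL) in HBSS, with compounds for 15 min, then 250 uM DTT for 30 min, room temperature, dark. Fluorescence 525/598 nm read; normalized to DMSO and 10 uM DA3003; Hill fit.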

Structure (SMILES)	Potency
C=C1C2CCC3CC2(CC(O)C2(O)C1CC(OC1OC(CO)C(O)C(O)C1O)C2(C)C)CC3(C)O (configuration not stated)	inactive
C[C@@H]1C(=O)O[C@H](C)[C@H]1C[C@@H](O)[C@](C)(O)[C@H]1CC[C@@]2(O)C3=CC(=O)[C@@H]4C[C@@H](O)[C@@H](O)C[C@]4(C)C3CC[C@]12C (some centres not stated)	inactive
CC(=O)/C=C/C1(O)C(C)CC(O[C@@H]2O[C@H](CO)[C@@H](O)[C@H](O)[C@H]2O)CC1(C)C (some centres not stated)	inactive
CC(C)c1ccc2c(c1)C(O)CC1C(C)(C(=O)O)CCCC21C (configuration not stated)	inactive
COc1ccc(OC2OC(CO[C@@H]3O[C@@H](C)[C@H](O)[C@@H](O)[C@H]3O)C(O)C(O)C2O)cc1OC (some centres not stated)	inactive
Cc1sc(C)c(C(=O)NC2(c3ccc(C(=O)O)cc3)CC2)c1Cc1ccc(C(F)(F)F)cc1	inactive
CC(=O)OC12CC(C)C(O)C1/C=C(/COC1OC(CO)C(O)C(O)C1O)CCC1C(/C=C(\C)C2=O)C1(C)C (configuration not stated)	inactive
COC(=O)C1=CO[C@@H](O[C@@H]2O[C@H](CO)[C@@H](O)[C@H](O)[C@H]2O)[C@H]2[C@@H]1[C@H](O)[C@H](O)[C@]2(C)O	inactive
CC(C)c1ccc2c(c1)C(O)CC1C(C)(CO)CCCC21C (configuration not stated)	inactive
Nc1ncnc2c1ncn2[C@H]1O[C@@H](C(=O)N2CCN(CC(=O)Nc3cccc4c3CNC4=O)CC2)[C@H](O)[C@@H]1O	inactive
O=C(COCC(=O)N1CCN(C(c2ccccc2)c2ccccc2)CC1)Nc1ccc(Cl)cc1C(=O)O	inactive
CC(O)C(O)/C=C/C=C/C(=O)O[C@@H]1C=C(C(=O)O)[C@](O)(CO)[C@@]2(C)CCCC(C)(C)[C@H]12 (some centres not stated)	inactive
